Only some compounds are listed: those with a hit (about 1.3% of all), similar ones and a draw of the others.
PfHsp40 yeast: rescue of yeast from PfHsp40 toxicity, primary screen, S. cerevisiae, ATP luminescence; AID 504582, 2011; growth rescue, % at 12.5 µM; hit rate 0.68% among 340,000; S. cerevisiae expressing PfHsp40, growth rescue; in the data active = growth rescue above about 28%, passing the limit was not always enough;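 also: yeast W303a lacking pdr1 and pdr3 grown in galactose medium; growth measured after three days at 30 °C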
3CLpro inhibitor: SARS-CoV 3CLpro protease inhibitors, primary screen, biochemical, quenched FRET. recombinant SARS-CoV 3CLpro, quenched FRET peptide cleavage. inhibition, % at 6 µM. hit rate 0.14% among 290,000. Replicase polyprotein 1ab (Severe acute respiratory syndrome coronavirus), P0C6X7; in the data active = inhibition above about 12%
Sa ugtP lethal: growth inhibition of ugtP-null S. aureus, primary screen, RN4220 ugtP deletion, OD600 | 16 h | growth inhibition, % (concentration not given with the values) | hit rate 0.54% among 330,000 | AID 1259309, 2017; in the data active = growth inhibition above about 68%;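 also: plate controls were untreated wells for no effect and antibiotic for full effect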
BJeLR viability: MLPCN primary cell-based screen for lethality selective to Ras in HRASV12 cells. inhibition, % (no concentration beside the values). BJeLR (HRASV12) viability, CellTiter-Glo ATP luminescence, 48 h. hit rate 0.17% among 300,000; in the data active = inhibition above about 50%
Sa RN4220 lethal: growth inhibition of S. aureus RN4220, primary screen, OD600; 16 h; inhibition, % (no concentration beside the values); hit rate 0.33% among 330,000; AID 1259311, 2017; in the data active = inhibition above about 85%;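 also: plate controls were untreated cells for no effect and reference antibiotic for full effect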
An asterisk follows results filed as active; nt = no result shown.

SMILES	PfHsp40 yeast	3CLpro inhibitor	Sa ugtP lethal	BJeLR viability	Sa RN4220 lethal
COC(=O)c1ccc(/C=C/c2ccc3cccc(OC(C)=O)c3n2)cc1	140*	2	-13	10	-3
CCCCCOc1ccc(CSc2n[nH]c(C)n2)cc1	271*	3	9	1	-1
COc1cccc(C(=O)NCC(=O)NN=Cc2cccs2)c1	nt	nt	6	nt	2
C=CCN1C(=O)/C(=C/c2ccc(OC(C)=O)c(OCC)c2[N+](=O)[O-])SC1=S	-1	-2	100*	26	99*
O=C(Nc1nc2ccccc2[nH]1)c1ccc(F)cc1	1	8	-7	26	0
CC1=CC(C)(C)N(S(=O)(=O)c2ccc(F)cc2)c2ccccc21	1	1	-2	-1	12
COc1cc(/C=C2\SC(=O)NC2=O)ccc1Oc1ccc([N+](=O)[O-])cc1[N+](=O)[O-]	0	5	11	0	-7
CCS(CC)=NS(=O)(=O)c1ccc(NC(C)=O)cc1	0	1	-7	-3	5
O=C(Nc1ccc(NC(=O)c2cccs2)cc1)c1ccc2c(c1)OCCO2	0	2	15	9	7
Cc1ccc(CNC(=S)NC2CCC(C(C)(C)C)CC2)cc1 (stereo unspecified)	188*	-4	-9	-6	-9
Cc1nc2ccccc2n1N=Cc1ccc([N+](=O)[O-])o1	nt	nt	100*	nt	101*
Cc1ccc(N=c2oc3cc(O)ccc3cc2C(N)=O)cc1	33*	-4	-25	7	11
O=[N+]([O-])c1ccc(NN=C(c2ccccc2)c2ccccc2)nc1	55*	nt	19	nt	3
CCC1=Nc2ccc(Br)cc2C(c2ccccc2)N1CC(=O)OC (stereo unspecified)	-1	3	-3	0	3
CCC(=O)N1CCN(c2ccc(Cl)cc2NC(=O)c2ccc([N+](=O)[O-])o2)CC1	46*	0	20	0	10
O=C(CCC1CCCC1)c1c(O)c2ccccc2oc1=O	1	4	100*	10	100*
CC[C@@]12C(=O)N(c3ccc(C)cc3)C(=O)N1C(c1ccc(Br)cc1)C1C(=O)N(C(C)(C)C)C(=O)C12 (stereo partly specified)	nt	nt	1	nt	3
CON/C=C(\C=Nc1ccccc1)c1ncc(C(F)(F)F)cc1Cl	-1	-2	96*	-14	-1
O=[N+]([O-])c1c(Nc2ccccn2)cc(Cl)c2nonc12	1	3	71	112*	59
CC(=O)N1CCc2c(sc(NC(=O)c3ccc([N+](=O)[O-])o3)c2C#N)C1	1	-1	90*	-5	16
Oc1c(C(c2ccccc2Cl)N2CCCC2)ccc2cccnc12 (stereo unspecified)	-1	5	-8	-10	13
CC(=O)OCC1=C(C(=O)O)N2C(=O)C(NC(=O)c3ccc(COc4c(C)cccc4Cl)o3)C2SC1 (stereo unspecified)	1	6	100*	-20	96*
N#CC(c1ccc(Cl)cc1)c1ccc2c(C(F)(F)F)cc(C(F)(F)F)nc2n1 (stereo unspecified)	0	-2	101*	42	101*
CCC1(C)NC(=O)N(N=Cc2cc(OC)c(O)c(OC)c2)C1=O (stereo unspecified)	nt	nt	-62	nt	16
Cc1cnc(NC(=O)CSc2nnc3ncccn23)s1	-1	-3	12	2	0
SMILES	PfHsp40 yeast	3CLpro inhibitor	Sa ugtP lethal	BJeLR viability	Sa RN4220 lethal
Cc1[nH]n(-c2ccc(Cl)cc2)c(=O)c1C(=O)c1ccccc1	87*	5	3	5	26
Nc1cc2c(cc1Br)-c1ccccc1C2=NO	47*	nt	nt	nt	nt
CN(Cc1c(C(=O)NN=Cc2cccc(O)c2)nnn1-c1nonc1N)c1ccccc1	nt	nt	14	nt	9
COC(=O)c1cn(CCOc2ccc(C)cc2)c2ccccc12	2	2	-21	12	4
O=C(NC1CCCCC1)C(c1cccnc1)N(C(=O)CCl)c1cccc(Cl)c1 (stereo unspecified)	1	3	-7	89*	17
Cc1cc(N/N=C/c2ccc(O)c(C)c2O)nc(-c2ccccc2O)n1	73*	2	nt	29	nt
C/C(=N\Nc1ccc(C(=O)O)cc1)c1ccc2c(c1)Nc1ccccc1S2	207*	1	nt	0	nt
COc1ccc2nc(NC(=O)c3ccoc3C)sc2c1	-4	1	-20	75*	-1
Cc1ccc(Sc2cc(C)nc(-c3ccccn3)n2)cc1	145*	-2	nt	13	nt
Cc1cc(N2CCCCC2)n2ncc(-c3ccc(Cl)cc3)c2n1	-1	-1	85*	5	-1
CC(C)CC(=O)NC(=S)Nc1ccc(S(=O)(=O)NC(C)(C)C)cc1	1	1	87*	-7	3
Cc1cc(N=Nc2ccccc2C(=O)O)c(C)c(C)c1O	150*	4	3	11	2
O=C(COC(=O)c1cc(-c2ccccc2)nc2ccccc12)NCC1CCCO1 (stereo unspecified)	0	-1	1	9	5
NC(=O)CN(c1ccc(Cl)cc1)S(=O)(=O)c1ccccc1	-2	0	0	-4	1
CCN1/C(=C/c2ccc3cccc(C)c3[n+]2CC)Sc2ccccc21	-1	-11	100*	34	100*
Oc1c(Br)cc(Br)c2cccnc12	148*	nt	nt	nt	nt
COc1ccccc1CNS(=O)(=O)c1ccc2c(c1)CCCN2C(C)=O	-1	-4	-1	9	5
CC1Oc2ccccc2C=C1/C=N/Nc1ccc(C(=O)O)cc1 (stereo unspecified)	342*	5	nt	-5	nt
CCOc1ccc2oc(C(=O)NCC(C)(C)CN(C)C)c(C)c2c1	0	2	-3	12	2
CC(C)=CCc1c2c(c3occ(-c4ccc(O)cc4)c(=O)c3c1O)C=CC(C)(C)O2	39*	3	100*	1	99*
COc1ccccc1/C=C/C=C1\Oc2c(ccc(O)c2CN(C)C)C1=O	0	0	4	13	1
O=C(O)c1ccc(N/N=C/c2c(F)cccc2Cl)cc1	106*	2	nt	0	nt
c1ccc(-c2nc(-c3cccs3)[nH]c2-c2ccccc2)cc1	1	3	4	-1	-3
COc1ccc(Cl)cc1NC(=O)c1[nH]nc(OC)c1[N+](=O)[O-]	0	0	-4	6	14
CC(=O)N1CCN(c2ccc(NC(=O)c3ccccc3)cc2)CC1	0	-2	11	-7	2
Cc1ccc(Cn2ncc(Cl)c(Cl)c2=O)cc1	1	2	16	9	12

Screening data: PubChem, several laboratories
